From PubChem BioAssay (Tox21)
A number with no mark means an inactive call. Inconclusive results are not listed. Where a call stands in place of a potency, no number is given. Calls of active or inactive are those of the source. Unless noted, calls follow the shape of the dose curve; as a rule, active = well fitted curve in the direction sought with a large enough effect in the repeat runs; inconclusive = weak or mixed curves; inactive = no such curve, though single readings can be large; an effect the other way counts as inactive or inconclusive.

Assays:
[1] = target: Progesterone receptor (Homo sapiens) (UniProt P06401); assay: qHTS assay to identify small molecule agonists of the progesterone receptor (PR) signaling pathway (AID 1346784; calls by dose curve; also: nearly all actives have a fitted effect of over 30% in size)
Chain of Progesterone receptor (Homo sapiens) (P06401 whole entry, looked up): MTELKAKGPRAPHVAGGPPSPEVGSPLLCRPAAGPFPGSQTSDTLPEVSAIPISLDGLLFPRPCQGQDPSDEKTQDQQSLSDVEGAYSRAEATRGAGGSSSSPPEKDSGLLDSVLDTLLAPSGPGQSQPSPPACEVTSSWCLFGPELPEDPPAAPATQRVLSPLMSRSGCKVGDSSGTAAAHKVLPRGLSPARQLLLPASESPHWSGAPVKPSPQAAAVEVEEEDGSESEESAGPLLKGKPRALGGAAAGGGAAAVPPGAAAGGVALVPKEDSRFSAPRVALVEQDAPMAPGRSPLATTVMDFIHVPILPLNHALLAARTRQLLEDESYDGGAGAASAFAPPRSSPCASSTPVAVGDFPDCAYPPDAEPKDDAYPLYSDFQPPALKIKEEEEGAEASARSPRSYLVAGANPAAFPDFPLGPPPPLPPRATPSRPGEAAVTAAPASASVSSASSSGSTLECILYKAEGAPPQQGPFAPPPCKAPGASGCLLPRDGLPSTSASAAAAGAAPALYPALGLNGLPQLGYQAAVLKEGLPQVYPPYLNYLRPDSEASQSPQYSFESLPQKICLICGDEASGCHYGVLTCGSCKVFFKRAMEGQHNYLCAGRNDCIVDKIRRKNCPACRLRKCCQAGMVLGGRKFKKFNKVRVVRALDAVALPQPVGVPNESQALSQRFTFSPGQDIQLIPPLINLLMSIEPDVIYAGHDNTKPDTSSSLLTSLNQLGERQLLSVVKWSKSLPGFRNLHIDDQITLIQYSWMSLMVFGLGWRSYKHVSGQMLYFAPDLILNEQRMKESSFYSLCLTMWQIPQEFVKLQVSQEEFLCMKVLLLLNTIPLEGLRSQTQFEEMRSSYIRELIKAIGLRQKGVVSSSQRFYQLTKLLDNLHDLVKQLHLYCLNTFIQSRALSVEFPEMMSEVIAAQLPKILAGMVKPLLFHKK
In short: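 Beta-lactamase reporter read-out: after 16 hr compound treatment at 37C and a further 2 hr at room temperature with LiveBLAzer B/G FRET substrate, fluorescence was measured in PR-UAS-bla HEK 293T cells grown in 2% charcoal-stripped serum.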

[2] = target: Progesterone receptor (Homo sapiens) (UniProt P06401); assay: qHTS assay to identify small molecule antagonists of the progesterone receptor (PR) signaling pathway (AID 1346795; active = well fitted inhibition curve with a large enough effect in the signal ratio in the repeat runs, not every such curve was filed as active; the % refers to the signal ratio; also: potency is read from the fitted curve at half-maximal effect)
In short: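 Read-out is fluorescence from the LiveBLAzer B/G FRET substrate, cleaved by a UAS-controlled beta-lactamase in PR-UAS-bla HEK293T cells after 16 hr exposure to compound plus 1 nM promegestone (final), followed by 2 hr at room temperature.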

[3] = qHTS assay to identify small molecule antagonists of the progesterone receptor (PR) signaling pathway - cell viability counter screen (AID 1346798);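 also: HEK293T PR-UAS-bla cells stimulated with the agonist R5020; series mostly up to about 92 µM; nearly all actives have a fitted effect of over 50% in size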
In short: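 HEK293T PR-UAS-bla, 2% charcoal-stripped FBS; 4 hr pre-plate; cpd + R5020, 16 h 37C; LiveBLAzer read first; then CellTiter-Glo 30 min RT, luminescence.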

[4] = qHTS assay to identify small molecule antagonists of the TGF-beta/Smad signaling pathway - cell viability counter screen (AID 1346824); also: nearly all actives have a fitted effect of over 50% in size
In short: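 Cytotoxicity counter-screen run in the same wells as the beta-lactamase Smad reporter read: CellTiter-Glo luminescence after 30 min at room temperature. HEK 293T SBE-bla cells had 5 hr compound exposure at 37 C with TGF-beta1 (0.25 ng/mL stock).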

[5] = qHTS assay to identify small molecule agonists of the TGF-beta/Smad signaling pathway - cell viability counter screen (AID 1346829); also: top concentration of the series differs between compounds; nearly all actives have a fitted effect of over 45% in size
In short: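 Cytotoxicity counter screen: CellTiter-Glo luminescence (30 min, room temperature) measured in the SBE-bla HEK 293T reporter wells after 5 hr compound treatment at 37 C and the 2 hr substrate step.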

[6] = qHTS assay to identify small molecule agonists of the TGF-beta/Smad signaling pathway (AID 1346859; active = well fitted activation curve with a large enough effect in the signal ratio in the repeat runs, not every such curve was filed as active; the % refers to the signal ratio; also: series mostly up to about 77 µM)
In short: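 SBE-bla HEK 293T, 4,000 cells/well, plated o/n; cpd in DMSO, 5 hr, 37 C/5% CO2; B/G FRET substrate 2 hr RT; ex 405, em 460/530 nm.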

[7] = target: Thyrotropin-releasing hormone receptor (Homo sapiens) (UniProt P34981); assay: qHTS assay to identify small molecule antagonists of the thyrotropin-releasing hormone receptor (TRHR) signaling pathway (AID 1346877; active = well fitted inhibition curve with a large enough effect in the repeat runs, not every such curve was filed as active; also: series mostly up to about 51 µM)
Chain of Thyrotropin-releasing hormone receptor (Homo sapiens) (P34981 whole entry, looked up): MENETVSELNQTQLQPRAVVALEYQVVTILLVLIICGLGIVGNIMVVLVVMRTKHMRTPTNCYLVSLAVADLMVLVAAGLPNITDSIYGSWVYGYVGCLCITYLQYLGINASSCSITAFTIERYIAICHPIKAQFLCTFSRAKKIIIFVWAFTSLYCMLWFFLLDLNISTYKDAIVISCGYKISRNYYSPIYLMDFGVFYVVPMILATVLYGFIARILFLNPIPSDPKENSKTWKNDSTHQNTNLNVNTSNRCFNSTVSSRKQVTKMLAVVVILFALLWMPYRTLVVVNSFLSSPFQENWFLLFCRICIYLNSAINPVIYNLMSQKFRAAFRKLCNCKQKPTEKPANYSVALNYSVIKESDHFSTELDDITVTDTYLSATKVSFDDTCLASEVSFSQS
In short: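 Kinetic fluorescence (3 min, 1 s resolution) following stimulation with TRH at 1 nM final; HEK293 cells bearing human TRHR; 5 min compound preincubation at RT; concentration-response over 15 points, triplicates.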

[8] = target: Thyrotropin-releasing hormone receptor (Homo sapiens) (UniProt P34981); assay: qHTS assay to identify small molecule agonists of the thyrotropin-releasing hormone receptor (TRHR) signaling pathway (AID 1346891; calls by dose curve; also: series mostly up to about 58 µM)
In short: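 Intracellular calcium rise, read as fluorescence every second for 3 min, served as the agonist signal in dye-loaded HEK293 cells expressing TRHR; each compound ran at 15 concentrations in triplicate.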

[9] = Human pregnane X receptor (PXR) small molecule agonists, qHTS cell viability counter screen (AID 1346977); also: nearly all actives have a fitted effect of over 50% in size
In short: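 PXR-Luc HepG2, 2,000 cells/well, 5% charcoal-stripped FBS; 5hr settle; cpd 24hr, 37C/5% CO2; CellTiter-Fluor at 23hr, read 1hr later (fluorescence).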

## O=C(NCC1CN(c2ccc(N3CCOCC3=O)cc2)C(=O)O1)c1ccc(Cl)s1 (stereo unspecified)
[1]
  Potency: inactive
[2]
  Potency: inactive
[3]
  Potency: inactive
[4]
  Potency: inactive
[5]
  outcome: inactive
[6]
  Potency: inactive
[7]
  outcome: inactive
[8]
  Potency: inactive
[9]
  Potency: inactive

## NC(N)=NCCC[C@H](N)C(=O)O
[1]
  activation: -0.127% [at 8.39 µM]
[2]
  activity change, negative = inhibition: 7.3% [at 8.39 µM]
[3]
  activity change, negative = cytotoxicity: -0.687% [at 8.39 µM]
[4]
  viability change, negative = cytotoxic: 7.48% [at 6.97 µM]
[5]
  activity change, negative = cytotoxicity: 6.19% [at 6.97 µM]
[6]
  activation: 2.75% [at 6.97 µM]
[7]
  activity, negative = inhibition: -3.14% [at 4.65 µM]
[8]
  activation: 0.134% [at 5.23 µM]
[9]
  activity change, negative = cytotoxicity: 6.78% [at 8.39 µM]

## Cc1ccc(C(C)OC(=O)C2(C)CCC(C(=O)O)C2(C)C)cc1 (stereo unspecified)
[1]
  Potency: inactive
[2]
  Potency: inactive
[3]
  Potency: inactive
[4]
  Potency: inactive
[5]
  outcome: inactive
[6]
  Potency: inactive
[9]
  Potency: inactive

## CCOC(=O)C(O)c1ccccc1 (stereo unspecified)
[1]
  Potency: inactive
[2]
  Potency: inactive
[3]
  Potency: inactive
[4]
  Potency: inactive
[5]
  outcome: inactive
[6]
  Potency: inactive
[7]
  outcome: inactive
[8]
  Potency: inactive
[9]
  Potency: inactive

## Nc1cc(C(=O)O)c(O)c(S(=O)(=O)O)c1
[1]
  Potency: inactive
[2]
  Potency: inactive
[3]
  Potency: inactive
[4]
  Potency: inactive
[5]
  outcome: inactive
[6]
  Potency: inactive
[7]
  outcome: inactive
[8]
  Potency: inactive
[9]
  Potency: inactive

## CCc1c(C(=O)NN2CCCCC2)nn(-c2ccc(Cl)cc2Cl)c1-c1ccc(Br)cc1
[1]
  Potency: inactive
[2]
  Potency: 3.44 µM (active)
[3]
  Potency: inactive
[4]
  Potency: inactive
[5]
  outcome: inactive
[7]
  outcome: inactive
[8]
  Potency: inactive

## Cc1cccc(Nc2ccccc2)c1
[1]
  Potency: inactive
[2]
  Potency: inactive
[3]
  Potency: inactive
[4]
  Potency: inactive
[5]
  outcome: inactive
[6]
  Potency: inactive
[9]
  Potency: inactive

## C/C=C/C=C/CO
[1]
  Potency: inactive
[2]
  Potency: inactive
[3]
  Potency: inactive
[4]
  Potency: inactive
[5]
  outcome: inactive
[6]
  Potency: inactive
[9]
  Potency: inactive

## CC(=O)c1cccc([N+](=O)[O-])c1
[1]
  Potency: inactive
[2]
  Potency: inactive
[3]
  Potency: inactive
[4]
  Potency: inactive
[5]
  outcome: inactive
[6]
  Potency: inactive
[7]
  outcome: inactive
[8]
  Potency: inactive
[9]
  Potency: inactive

## CCC(C)(C)CC
[1]
  Potency: inactive
[2]
  Potency: inactive
[3]
  Potency: inactive
[4]
  Potency: inactive
[5]
  outcome: inactive
[6]
  Potency: inactive
[9]
  Potency: inactive

## Cc1[nH]c(C)c(Cl)c(=O)c1Cl
[1]
  activation: 2.04% [at 19 µM]
[2]
  activity change, negative = inhibition: 4.44% [at 18.9 µM]
[3]
  activity change, negative = cytotoxicity: 10.6% [at 18.9 µM]
[4]
  viability change, negative = cytotoxic: 5.33% [at 15.8 µM]
[5]
  activity change, negative = cytotoxicity: 5.04% [at 15.8 µM]
[6]
  activation: 0.225% [at 15.8 µM]
[7]
  activity, negative = inhibition: 2.83% [at 10.5 µM]
[8]
  activation: -1.18% [at 11.8 µM]
[9]
  activity change, negative = cytotoxicity: 6.66% [at 19 µM]

## c1cc(CCCc2ccncc2)ccn1
[1]
  Potency: inactive
[2]
  Potency: 54.5 µM (active)
[3]
  Potency: inactive
[4]
  Potency: inactive
[5]
  outcome: inactive
[6]
  Potency: inactive
[7]
  outcome: inactive
[8]
  Potency: inactive
[9]
  Potency: inactive

## Nc1c(CC(=O)O)cccc1C(=O)c1ccc(Br)cc1
[1]
  Potency: inactive
[2]
  Potency: inactive
[3]
  Potency: inactive
[4]
  Potency: inactive
[5]
  outcome: inactive
[7]
  outcome: inactive
[8]
  Potency: inactive
[9]
  Potency: inactive
